Screens as filed in PubChem BioAssay.
Shiga toxin inh: blocks Shiga toxin action in Vero cells | 290,000 tested, 9.2% active | Vero cells, Shiga toxin protein synthesis inhibition reporter | inhibition, % at 38.7 µM; in the data active means inhibition mostly above about 28%, no sharp cut-off; inactive means mostly below about 43%
Giardia FBPA inh: Giardia lamblia aldolase inhibition | purified Giardia FBPA | Potency, µM (top dose mostly 59.6 µM), actives largely listed as inhibitors | 290,000 tested, 0.71% active; further: nearly all actives have a fitted effect of over 55% in size
Target sequence (A8B2U2 whole entry, looked up): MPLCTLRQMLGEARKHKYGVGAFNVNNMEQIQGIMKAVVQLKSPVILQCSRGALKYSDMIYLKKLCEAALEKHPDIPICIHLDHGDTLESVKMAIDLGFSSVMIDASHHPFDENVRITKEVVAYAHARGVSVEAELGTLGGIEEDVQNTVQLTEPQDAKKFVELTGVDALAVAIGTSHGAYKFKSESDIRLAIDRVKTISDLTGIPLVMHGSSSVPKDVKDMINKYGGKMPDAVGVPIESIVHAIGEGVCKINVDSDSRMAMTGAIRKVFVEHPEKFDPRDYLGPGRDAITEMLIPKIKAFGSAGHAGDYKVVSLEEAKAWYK
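Giardia FBPA (40 nM reagent) was preincubated 10 min at RT with compound (up to 57.5 uM final), then substrate plus GAPDH/TPI/NAD/arsenate coupling system with diaphorase/resazurin was added; resorufin fluorescence (525/598 nm) was read after 20 min.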
CHX counter: counter-screen hit for Shiga toxin inhibitors, cycloheximide; 300,000 tested, 12% active; max response, %; cell reporter, cycloheximide protein synthesis inhibition counterscreen; in the data active means max response mostly above about 13%, no sharp cut-off; inactive means mostly below about 14%; further: read at 38.3 µM for the half of the compounds with a filed dose
Pf growth 96h: P. falciparum growth inhibition at 96 hours | P. falciparum luciferase reporter growth, 96 h | Potency, µM (highest dose often 28.7 µM), actives largely listed as inhibitors | 320,000 tested, 6.9% active | AID 504834
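Two parasite generations (96 h, 37 C, 5% CO2) of compound exposure in infected erythrocytes (0.05% parasitemia, 2% hematocrit). Luciferase-reporter P. falciparum; decreased luminescence indicates inhibited growth, aimed at apicoplast-acting delayed death.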
Pf growth 48h: P. falciparum growth inhibition at 48 hours (one generation); P. falciparum luciferase growth in erythrocytes, 48 h; Potency, µM (doses to about 28.7 µM), most hits filed as inhibitors; 310,000 tested, 5.9% active
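Here the parasites carry a stable luciferase gene and grow inside erythrocytes in Albumax-based RPMI medium with compound for one erythrocytic cycle. Activity is scored as loss of luminescent signal.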
NS1 inh: influenza NS1 inhibition; 270,000 tested, 0.4% active; Potency, µM (highest dose often 46.1 µM); calls by dose curve; further: actives are rising curves; nearly all actives have a fitted effect of over 50% in size
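Growth recovery, yeast-based: influenza A NS1 expressed in S. cerevisiae causes slow growth, and suppressors are detected by OD600. The parent strain without NS1 is used as positive control.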
Large screens that a line does not name were inactive. Sampled rows, rich in hits. Any-hit rate of the full collection: about 21%. Unless noted, the call rests on the fitted dose curve; in most records, active means well fitted curve in the direction sought with a large enough effect; inconclusive means small, poorly fitted or top-dose-only effect, or another doubt; inactive means no such curve, though single readings can be large; an effect the other way counts as inactive or inconclusive.

OC[C@@H](O)CNc1ncnc2ccccc12	none (no result: Shiga toxin inh, Giardia FBPA inh, CHX counter, Pf growth 96h, Pf growth 48h)
Fc1ccccc1-c1nc(NCc2ccco2)c2ccccc2n1	Pf growth 48h inconclusive
O=c1c2ccccc2[nH]c(=S)n1-c1ccc2c(c1)OCO2	Pf growth 48h 12µM
C/C(CC(=O)Nc1ccc(C)c(Cl)c1)=N\NC(=O)c1ccccn1	Shiga toxin inh 77, CHX counter 51
CCOc1ccc(-c2cc(C(=O)N3CCN(C)CC3)c3ccccc3n2)cc1	Shiga toxin inh 50, CHX counter 38 (no result: Pf growth 96h)
Cc1cccc(CCNC(=O)C2CCN(S(=O)(=O)c3cccc4cccnc34)CC2)c1	none (no result: Giardia FBPA inh)
CCNc1ncc2nc(-c3ccc(Cl)cc3)c(=O)n(C)c2n1	none (no result: Shiga toxin inh, CHX counter, Pf growth 96h, Pf growth 48h, NS1 inh)
C=Cn1ccnc1P(=S)(c1ccc2c(c1)c1ccccc1n2CC)c1nccn1C=C	Pf growth 48h 2.9µM
C=CCn1c(SCC(=O)NC2CC2)nnc1C1CC1	none
N=c1c2c(-c3ccccc3)c(-c3ccccc3)oc2ncn1CCN1CCOCC1	Pf growth 96h 9.3µM, Pf growth 48h 7.4µM
CC1=NC(=O)C(N=Nc2cccc(C(=O)O)c2)N1c1ccccc1 (stereo not given)	Shiga toxin inh 104, CHX counter 35 (no result: Pf growth 96h)
CCn1c(C)nc2cc(C(=O)NNC(=O)Nc3ccc(Cl)c(Cl)c3)ccc21	none
C/C(CC(=O)Nc1cc(C)ccn1)=N\NC(=O)COc1cccc(C)c1	CHX counter 31, Pf growth 96h inconclusive
CCCOc1ccc(-c2nc(N3CCN(C)CC3)c3ccccc3n2)cc1	Shiga toxin inh 60.6, CHX counter 32.6, Pf growth 96h inconclusive
Cc1ccnc2nc(C(=O)Nc3ccc4c(c3)OCO4)nn12	Shiga toxin inh 75, CHX counter 27 (no result: Pf growth 48h)
COCCNC(=O)Cn1nc(-c2ccc(Cl)cc2)c2ccccc2c1=O	Pf growth 96h inconclusive
COc1ccc(-c2cc(C(=O)NCCN3CCOCC3)no2)cc1OC	none
Cn1cc(CN2CCC(O)CC2)c(-c2ccc(Oc3ccccc3)cc2)n1	Pf growth 96h 9.3µM
CCOC(=O)Cc1nnc(NC(=O)C2CCCCC2)s1	none
Cc1ccccc1NS(=O)(=O)c1ccc(C(=O)NN2CCCCC2)cc1	Pf growth 96h inconclusive (no result: Giardia FBPA inh)
C/C(=N\NC(=O)c1ccccc1C)c1ccc(NC(=O)c2cccs2)cc1	Shiga toxin inh 114, CHX counter 46
OCCNCC(O)Cn1c2ccccc2c2ccccc21 (stereo not given)	Pf growth 96h inconclusive
CNC(=O)c1ccc2snnc2c1	none (no result: Pf growth 48h)
CCN1C(C)=C(C(=O)OC)C(c2ccccc2)N2C(=O)[C@@]3(C(=O)OC)O[C@@]12C1C(=O)CCCC13 (stereo not given in full)	none (no result: Shiga toxin inh, CHX counter, Pf growth 96h, Pf growth 48h, NS1 inh)
COc1ccc(N2CCN(C(=O)COC(=O)CCc3ccccc3)CC2)cc1	none (no result: Shiga toxin inh, Giardia FBPA inh, CHX counter, NS1 inh)
O=C(NCCS(=O)(=O)N1CCN(Cc2ccccc2)CC1)c1ccc(F)cc1	none (no result: Shiga toxin inh, Giardia FBPA inh, CHX counter, NS1 inh)
COc1cc2c(cc1OC)C(c1ccccc1Cl)N(C)CC2 (stereo not given)	Giardia FBPA inh inconclusive, Pf growth 96h inconclusive (no result: Shiga toxin inh)
CCn1c(SCC(=O)N/N=C/c2c[nH]c3ccccc23)nnc1-c1ccc(Cl)cc1	none
S=C(NCc1ccco1)N1CCN(c2ccc(Cl)cc2)CC1	Pf growth 96h inconclusive
COc1ccc(C2OC3=C(Nc4cc(C)c(C)cc4N3)C2=O)cc1 (stereo not given)	Shiga toxin inh 76.6, CHX counter 30.0
O=C(/C=C/c1cccc(OCc2ccccc2)c1)c1cccnc1	none
CCOC(=O)c1ccc(NC(=O)C(C)N2C(=O)c3ccccc3C2=O)cc1 (stereo not given)	Pf growth 96h inconclusive
CCN(CC)CCNC(=O)c1cc(-c2cccnc2)nc2ccc(S(=O)(=O)N3CCC(C)CC3)cc12	Pf growth 96h 13µM, Pf growth 48h inconclusive (no result: Giardia FBPA inh)
Cc1ccc(C)c(NC(=O)c2cc(-c3cc(C)ccc3O)n[nH]2)c1	Shiga toxin inh 75.9, CHX counter 58.9, Pf growth 96h inconclusive
O=C(O)c1nn(-c2cccc(C(F)(F)F)c2)ccc1=O	none (no result: Pf growth 48h)
O=C(COC(=O)CNC(=O)c1ccc(Cl)cc1Cl)Nc1cccc(S(=O)(=O)N2CCCC2)c1	none (no result: Shiga toxin inh, Giardia FBPA inh, CHX counter, NS1 inh)
CCCCCc1cc(=O)oc2c(C(CCN3CCCC3)c3ccc(N(C)C)cc3)c(OC)cc(OC)c12 (stereo not given)	Pf growth 96h 9.3µM, Pf growth 48h inconclusive
Cc1ccn(CCC(=O)N2CCc3ccccc32)n1	CHX counter 25.0 (no result: Giardia FBPA inh)
CCN(CC)C(=O)CSc1ncnc2c(-c3ccc(OC)cc3)nsc12	none
Cc1ccc(NC(=O)CSC(C)c2nc3ccccc3c(=O)[nH]2)cc1 (stereo not given)	Giardia FBPA inh inconclusive, Pf growth 96h 15µM
Cc1sc2ncn(CC(=O)N3CCC(C(N)=O)CC3)c(=O)c2c1S(=O)(=O)N1CCOCC1	none
CC(=O)c1ccc(NC(=S)NNC(=O)NC2CCCCC2)cc1	CHX counter 21 (no result: NS1 inh)
COC(=O)C1=CN(c2ccc(OC)cc2)C=C(C(=O)OC)C1c1cccc(F)c1	Pf growth 48h inconclusive
Cn1c(N)c(C(=O)COC(=O)CSc2ccc3ccccc3c2)c(=O)n(C)c1=O	none
O=C1OC2(O)C3C4C=CC(C4)C3C(=O)N2c2ccccc21 (stereo not given)	Pf growth 48h 2.3µM
OB(O)c1cc2ccccc2o1	none (no result: Shiga toxin inh, CHX counter, Pf growth 96h, Pf growth 48h, NS1 inh)
O=S(=O)(Nc1nc2ccccc2nc1N1CCc2ccccc2C1)c1ccc(Cl)cc1	Shiga toxin inh 25, CHX counter 71
Cc1sc2ncnc(N(C)C3CCCCC3)c2c1C	Shiga toxin inh 45.3
Cc1nc(-c2ccc(NC(=O)C3CC3)cc2)cs1	Shiga toxin inh 81, CHX counter 23
CN(Cc1ccccc1)CC(O)COc1ccc(CNCc2cccnc2)cc1 (stereo not given)	Pf growth 96h 8.3µM, Pf growth 48h 9.3µM
CCc1ccc(NC(=O)NCc2ccccn2)cc1	Shiga toxin inh 46, CHX counter 43, NS1 inh inconclusive
CCOC(=O)C1(CCOc2ccccc2)CCN(Cc2ccc(-n3cccn3)cc2)CC1	Pf growth 96h inconclusive, Pf growth 48h 14.7µM
C/C(=C\C(=O)OCCCCCCCCC(=O)O)C[C@@H]1OC[C@H](C[C@@H]2O[C@H]2[C@@H](C)[C@H](C)O)[C@@H](O)[C@H]1O	Pf growth 96h 0.03µM, Pf growth 48h 0.19µM (no result: Shiga toxin inh, Giardia FBPA inh, CHX counter, NS1 inh)
